Consider nine compounds from PubChem BioAssay.

Active and inactive are the calls of the source.

Assay [1] can be described thus: adipocyte viability effects, profiling panel, cell-based, 3T3-L1 adipocytes, calcein-AM fluorescence, 48 h, basal (AID 1163). Conditions: 3T3-L1 adipocytes viability, higher = more signal.
Assay [2] in a line: HepG2 cell viability effects, profiling panel, calcein-AM fluorescence, 48 h, basal (AID 1164). Particulars: higher = more signal.
The nature of assay [3]: MM1S cell viability effects, profiling panel, calcein-AM fluorescence, 48 h, basal (AID 1165).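 Also: viability of MM1S multiple myeloma cells under basal unstimulated conditions.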 Conditions: higher = more signal.
Assay [4] in a line: basal RPMI8226 viability, no added stimulus, profiling panel, cell-based, calcein-AM fluorescence, 48 h, PK04 Diversity Set (AID 1166).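 Also: cells grown under basal conditions without added stimulus.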 Particulars: RPMI8226 myeloma viability, higher = more signal.
A short description of assay [5]: basal HepG2 mitochondrial membrane potential changes, profiling panel, cell-based, JC-1 fluorescence, 24 h, 100 nL compound (AID 1167). Conditions: higher = more signal.
A short description of assay [6]: basal 3T3-L1 adipocyte mitochondrial potential changes, profiling panel, cell-based, JC-1 fluorescence, 3T3-L1 adipocytes, 24 h, 100 nL compound (AID 1168). Conditions: JC-1 mitochondrial fluorescence, higher = more signal, called active from +8 up or from −8 down.
Assay [7] in a line: basal RPMI8226 mitochondrial membrane potential changes, profiling panel, cell-based, JC-1 fluorescence, 24 h, 100 nL compound (AID 1169). Particulars: RPMI8226 myeloma, JC-1 mitochondrial potential fluorescence, higher = more signal.
Assay [8] can be described thus: basal MM1S mitochondrial membrane potential changes, profiling panel, cell-based, JC-1 fluorescence, 24 h, 100 nL compound (AID 1170). Particulars: higher = more signal.
Assay [9] can be described thus: A549 lung cancer cell viability effects, profiling panel, resazurin fluorescence, 24 h, PK04 Diversity Set (AID 1171). Particulars: higher = more signal, called active from +8 up or from −8 down.
Assay [10] can be described thus: HepG2 liver cancer cell viability effects, profiling panel, resazurin fluorescence, 24 h, PK04 Diversity Set (AID 1172). Particulars: higher = more signal. On the technique in general: Alamar Blue is a resazurin reagent that responds to reducing activity.
Assay [11] in a line: basal S. cerevisiae growth modulation, no modifier, primary screen, OD600, strain BY4716, 24 h, basal condition (AID 1173). Conditions: OD600, 24 h, higher = more signal, called active from +8 up or from −8 down.
Assay [12] in a line: MM1S myeloma cell viability, profiling panel, resazurin fluorescence, basal, 24 h, PK04 Diversity Set (AID 1174). Conditions: higher = more signal, called active from +8 up or from −8 down.
The target of assay [13] is Dihydroorotate dehydrogenase (quinone), mitochondrial (Plasmodium falciparum (isolate 3D7)) (UniProt Q08210). The experiment in a line: PfDHODH enzyme inhibitors, primary screen, biochemical, C-terminal His tag, absorbance 600 nm (AID 1175).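 Also: recombinant parasite enzyme with a five histidine tag at its C terminus.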 Conditions: DCIP absorbance 600 nm, higher = more signal, called active from +8 up or from −8 down.
Assay [14] can be described thus: S. cerevisiae RM11-1a growth modifiers, primary screen, strain RM11-1a, OD600, basal, 24 h (AID 1177).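 Also: cultures grown under basal conditions with no added stressor.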 Conditions: OD600, 24 h, higher = more signal, called active from +8 up or from −8 down.
Assay [15] is described as follows: E. coli acrAB mutant growth effects, primary screen, E. coli filamentation inducers, strain DRC39, OD650, 24 h (AID 1178).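 Also: growth measured as culture turbidity by optical density at 650 nm.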 Particulars: higher = more signal, called active from +8 up or from −8 down.
The nature of assay [16]: E. coli acrAB mutant growth effects, primary screen, E. coli filamentation inducers, strain DRC39, OD650, 48 h (AID 1179).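 Also: screen aims at cell division blockers that make cells filament.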 Particulars: E. coli DRC39 delta-acrAB growth, higher = more signal, called active from +8 up or from −8 down.
A short description of assay [17]: RPMI8226 myeloma cell viability, profiling panel, resazurin fluorescence, basal, 24 h, PK04 Diversity Set (AID 1180).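 Also: RPMI8826 multiple myeloma cell line at 5000 cells per well.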 Conditions: higher = more signal.
Assay [18] concerns the target E3 ubiquitin-protein ligase XIAP (Homo sapiens) (UniProt P98170). The experiment in a line: XIAP binders, primary screen, biophysical, small-molecule microarray, fluorescence 635 nm (AID 1181).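 Also: score merges 667 nm emission and signal to noise over triplicate slides.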 Conditions: small-molecule microarray binding, higher = more signal.
The subject of assay [19] is XIP peptide (Xip251-270) binding. In words: small-molecule binders of XIP peptide, primary screen, biochemical, small-molecule microarray, fluorescence 635/667 nm, 0.1 µg/mL protein (AID 1182). Conditions: fluorescent protein binding, 635 nm, higher = more signal, called active from +8 up or from −8 down.
Assay [20] relates to XIP peptide (Xip251-270). In words: small-molecule binders of XIP peptide, primary screen, biochemical, small-molecule microarray, fluorescence 635/667 nm, 0.5 µg/mL protein (AID 1183). Particulars: small-molecule microarray binding, fluorescence 635 nm; higher = more signal.

Sequence of E3 ubiquitin-protein ligase XIAP (Homo sapiens) (P98170 whole entry, looked up): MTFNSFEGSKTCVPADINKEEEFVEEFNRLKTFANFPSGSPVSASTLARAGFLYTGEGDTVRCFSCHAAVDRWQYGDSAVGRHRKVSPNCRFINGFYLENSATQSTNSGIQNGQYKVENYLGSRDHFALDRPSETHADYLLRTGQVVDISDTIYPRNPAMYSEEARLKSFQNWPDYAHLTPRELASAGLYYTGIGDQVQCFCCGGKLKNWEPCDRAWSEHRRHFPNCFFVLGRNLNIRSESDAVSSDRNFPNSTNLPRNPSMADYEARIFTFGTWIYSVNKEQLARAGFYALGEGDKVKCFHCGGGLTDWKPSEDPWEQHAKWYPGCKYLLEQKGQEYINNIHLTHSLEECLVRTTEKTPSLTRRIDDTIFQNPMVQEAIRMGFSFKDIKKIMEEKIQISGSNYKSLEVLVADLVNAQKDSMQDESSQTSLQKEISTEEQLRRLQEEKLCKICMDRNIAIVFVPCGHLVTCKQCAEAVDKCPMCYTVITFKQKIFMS
Sequence of Dihydroorotate dehydrogenase (quinone), mitochondrial (Plasmodium falciparum (isolate 3D7)) (Q08210 whole entry, looked up): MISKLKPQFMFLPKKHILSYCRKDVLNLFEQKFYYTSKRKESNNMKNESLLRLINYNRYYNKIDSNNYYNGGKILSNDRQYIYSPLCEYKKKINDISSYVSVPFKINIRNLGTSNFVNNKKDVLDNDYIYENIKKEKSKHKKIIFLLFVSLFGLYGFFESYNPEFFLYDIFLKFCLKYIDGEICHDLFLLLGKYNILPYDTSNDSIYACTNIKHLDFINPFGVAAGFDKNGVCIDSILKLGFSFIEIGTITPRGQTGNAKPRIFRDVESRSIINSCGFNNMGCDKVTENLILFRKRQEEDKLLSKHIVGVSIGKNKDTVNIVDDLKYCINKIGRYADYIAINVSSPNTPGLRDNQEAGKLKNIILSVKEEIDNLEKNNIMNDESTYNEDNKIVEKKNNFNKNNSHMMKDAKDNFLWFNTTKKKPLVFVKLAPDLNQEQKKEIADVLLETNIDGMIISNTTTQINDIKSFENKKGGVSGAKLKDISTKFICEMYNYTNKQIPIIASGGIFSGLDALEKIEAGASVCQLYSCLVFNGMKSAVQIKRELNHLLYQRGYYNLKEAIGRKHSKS

In the case of `CCCCCCC#C[Si](O[C@H](c1ccccc1)c1cn(Cc2ccccc2)nn1)(C(C)C)C(C)C`, the z-score in assay [1] is 0.28; in assay [2] it was -0.316; in [3], 0.163; in assay [4], 0.0412; in [5], 6.57; in assay [6] it was 2.09 (inactive). Further, the z-score was 0.548 in assay [7]; -0.198 in assay [8]; 4.71 (inactive) in [9]; 2.52 in [10]; -0.382 (inactive) in [11]; 2.12 (inactive) in assay [12]. The z-score in assay [14] is -0.486 (inactive); in assay [15] it was 2.12 (inactive); in assay [16], 1.36 (inactive); in [17], 2.68. The composite z-score in assay [13] is 0.337 (inactive); in assay [18] it was -0.0368; in assay [19] it was 0.663 (inactive); in [20], -0.15.

On to `O=C1c2ccccc2[C@@]2(Cc3ccccc3N(CC(F)(F)F)C2=O)[C@H](c2ccc(CO)cc2)N1Cc1ccccc1C(F)(F)F`, for which the z-score was 0.559 in assay [1]; -0.167 in assay [2]; 0.733 in assay [3]; -1.08 in assay [4]; 0.288 in assay [5]; 1.05 (inactive) in assay [6]. Further, the z-score in assay [7] was 0.753; in assay [8], 0.197; in assay [9], -0.203 (inactive); in [10], 0.528; in assay [11] it was -0.829 (inactive); in assay [12] it was 1.02 (inactive). In addition, the z-score in assay [14] is -0.49 (inactive); in assay [15], -0.136 (inactive); in assay [16] it was -0.344 (inactive); in [17], 1.05. Also, the composite z-score in assay [13] is -3.56 (inactive); in assay [18] it was -0.0446; in assay [19] it was -0.765 (inactive); in [20], -1.23.

In the case of `CC(C)N1C(=O)c2ccccc2[C@@H](C(=O)NCc2ccccc2)[C@@H]1c1ccc(CO)cc1`, the z-score in assay [1] was 1.05; in assay [2], -0.179; in assay [3], -0.601; in assay [4] it was 0.0541; in assay [5], 0.617; in assay [6], -0.0455 (inactive). Moreover, the z-score in assay [7] is 0.115; in assay [8], -0.251; in assay [9], 1.05 (inactive); in assay [10], 0.595; in [11] it was 0.25 (inactive); in [12] it was 1.51 (inactive). Moreover, the z-score in assay [14] was 1.49 (inactive); in assay [15], 0.541 (inactive); in assay [16], 0.169 (inactive); in assay [17] it was 1.01. For the same compound, the composite z-score in assay [13] was 0.578 (inactive); in assay [18], -0.0095; in [19], 0.482 (inactive); in assay [20], -0.988.

As for `COCCCNC(=O)[C@@]1(Cc2ccccc2)N=C(c2ccc(OCCCO)cc2)O[C@H]1c1ccccc1N=[N+]=[N-]`, the z-score in assay [1] is 1.95; in assay [2], -0.121; in assay [3], -1.67; in assay [4], -4.02; in [5], 1.12; in assay [6] it was 2.93 (inactive). For the same compound, the z-score in assay [7] was -1.1; in assay [8], -0.433; in assay [9], -1.83 (inactive); in assay [10], 0.357; in assay [11], 0.346 (inactive); in assay [12], -1.13 (inactive). Besides, the z-score in [14] was 2.42 (inactive); in [15], 1.22 (inactive); in [16] it was 0.18 (inactive); in assay [17], -2.12. Moreover, the composite z-score is 1.37 (inactive) in assay [13], 0.085 in [18], 0.619 (inactive) in [19] and -0.473 in assay [20].

For the compound `COc1ccc([Si](C)(C)[C@@H]2[C@@H](CCn3cc(CCO)nn3)O[C@]3(C(=O)N(Cc4ccc(N5C(=O)c6cccc7cccc5c67)cc4)c4ccccc43)[C@H]2C)cc1`, the z-score was 1.91 in [1]; -4.48 in [2]; -2.68 in assay [3]; -4.34 in assay [4]; 1.75 in [5]; 2.83 (inactive) in [6]. The z-score is -1.04 in [7]; -1.78 in assay [8]; -2.38 (inactive) in assay [9]; -1.3 in assay [10]; -0.456 (inactive) in [11]; -5.44 (inactive) in assay [12]. Besides, the z-score in assay [14] is 0.643 (inactive); in assay [15] it was 2.2 (inactive); in assay [16], 1.02 (inactive); in [17], -4.14. The composite z-score was 0.0498 (inactive) in assay [13], 0.0159 in assay [18], 0.437 (inactive) in [19] and 0.739 in [20].

For the compound `C=CCNC(=O)[C@@H]1[C@H]2C(=O)O[C@H](c3ccccc3)[C@H](c3ccccc3)N2[C@H](c2ccc(O)cc2)[C@@]12C(=O)N(C(=O)OCCOC)c1ccc(C#Cc3ccc(OC)cc3)cc12`, the z-score in assay [1] was 1.24; in assay [2] it was 0.216; in assay [3], -1.58; in assay [4], -2.52; in [5], -0.914; in assay [6], 3.45 (inactive). In addition, the z-score is -0.351 in assay [7]; 0.0591 in [8]; 0.834 (inactive) in assay [9]; -0.35 in assay [10]; -0.468 (inactive) in [11]; 0.699 (inactive) in [12]. Further, the z-score was 0.964 (inactive) in [14], 0.236 (inactive) in [15], 0.83 (inactive) in assay [16] and 0.804 in assay [17]. Moreover, the composite z-score is 0.21 (inactive) in [13], 0.14 in [18], 0.688 (inactive) in assay [19] and 0.656 in assay [20].

With `COCCCNC(=O)[C@@]1(C)c2ccccc2C(=O)N(Cc2cc(F)cc(C(F)(F)F)c2)[C@H]1c1ccc(CO)cc1`, the z-score in assay [1] was 0.604; in [2], -0.176; in assay [3], 0.534; in assay [4], -0.0765; in assay [5] it was 1.32; in assay [6], 0.0832 (inactive). Also, the z-score in assay [7] was -0.69; in assay [8], 0.659; in assay [9], 0.914 (inactive); in assay [10] it was -0.0724; in [11], 0.416 (inactive); in [12], 1.09 (inactive). Further, the z-score in assay [14] is 1.35 (inactive); in assay [15], 1.04 (inactive); in assay [16], 0.359 (inactive); in assay [17], 1.31. Further, the composite z-score in [13] was 0.408 (inactive); in assay [18], 2.62; in assay [19], -0.268 (inactive); in assay [20], -1.16.

As to `CC(C)C(=C=CC[C@@H](O)c1ccc(CO)o1)CCO`, the z-score in assay [1] is -0.266; in [2], 0.719; in [3], 0.288; in [4], 0.889; in [5] it was 0.919; in [6], 0.556 (inactive). Besides, the z-score in assay [7] is 0.304; in [8] it was 0.501; in [9] it was 1.37 (inactive); in assay [10], 1.32; in assay [11] it was -1.13 (inactive); in [12] it was 1.07 (inactive). For the same compound, the z-score in [14] was -0.332 (inactive); in [15], 2.09 (inactive); in assay [16] it was 1.39 (inactive); in assay [17], 1.18. The composite z-score is -0.669 (inactive) in [13], -0.0036 in assay [18], 0.676 (inactive) in [19] and -0.514 in assay [20].

Turning to `O=C(O)[C@H]1C[C@H]2C(=O)NCC(=O)N2[C@H]1c1cccc(OCCO)c1`, the z-score in [1] was 0.926; in assay [2] it was -0.59; in assay [3], -1.13; in [4], -0.319; in [5], 1.27; in assay [6] it was -0.116 (inactive). Further, the z-score is -0.186 in [7]; 1.14 in [8]; -0.0876 (inactive) in assay [9]; 0.354 in [10]; -1.62 (inactive) in assay [11]; 1.21 (inactive) in assay [12]. Besides, the z-score in [14] is -1.25 (inactive); in [15], 0.712 (inactive); in [16], -0.057 (inactive); in assay [17], 0.62. Further, the composite z-score in [13] is -1.04 (inactive); in [18], 0.182; in [19], 0.865 (inactive); in assay [20], 0.938.
